Experimental findings from PubChem BioAssay (NCI) are described below.

Assay in all cases: NCI-60 one-dose screen, 48 h (100 = growth as untreated, 0 = no growth, -100 = all killed)
What all share (details): 10 µM unless noted

Test [1] concerns HCT-15 colon.
Test [2] concerns HT29 colon.
Test [3] concerns SNB-75 CNS.
The subject of test [4] is SNB-19 CNS.
Test [5] relates to U251 CNS.
Test [6] has as its system PC-3 prostate.
In test [7] the test system is SK-MEL-5 melanoma.
Test [8] deals with UACC-62 melanoma.
The subject of test [9] is LOX IMVI melanoma.
Test [10] deals with SK-MEL-28 melanoma.
Test [11] concerns SK-MEL-2 melanoma.
The test system of test [12] is EKVX NSCLC.
Test [13] relates to SN12C renal.
The subject of test [14] is UO-31 renal.
In test [15] the test system is TK-10 renal.
Test [16] relates to ACHN renal.
Test [17] deals with CAKI-1 renal.
The test system of test [18] is A498 renal.
Test [19] concerns CCRF-CEM leukemia.
Test [20] concerns MOLT-4 leukemia.

Molecules are shown by their SMILES. About 83,000 compounds went through this panel and 20% of them were active in at least one assay; those are over-represented in the sample as a whole.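 Interpretation: 100, growth as untreated; towards 0, rising growth inhibition; 0, no net growth; 0 to -100, cell death. Compounds scoring below 10 were considered active.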 Unmarked numbers belong to inactive results. Active and inactive are the calls of the source.

As for `CN1C(=O)/C(=C/c2ccc(C(=O)Nc3ncc(Cc4ccc(Cl)cc4)s3)cc2)SC1=S`, the growth in [1] is 21.7%; in [2], 20.2%; in test [3], 52.1%; in test [4], 69.3%; in test [5], 61.7%; in [6], 55.1%. In addition, the growth was 26.2% in [7]; 21.4% in test [8]; 18% in [9]; 60.2% in test [10]; 75.6% in [11]; 52.6% in [12]. Moreover, the growth was 68.1% in test [13]; 46.7% in [14]; 57.7% in test [15]; 29.2% in test [16]; 21.2% in [17]; 39.9% in test [18]. Moreover, the values for the growth in test [19] and in test [20] were 55.5% and 46.8%, respectively.

For the molecule `Cn1c(=O)c2[nH]c(N/N=C/c3ccccc3Br)nc2n(C)c1=O`, the growth was 100% in test [1]; 106% in [2]; 97.6% in test [3]; 109% in [4]; 111% in test [5]; 98.4% in test [6]. The growth in [7] was 103%; in [8], 96.6%; in test [9] it was 104%; in test [10] it was 107%; in [11], 120%; in [12], 128%. Besides, the growth in test [13] is 104%; in test [14], 92.4%; in test [15], 82.8%; in test [16], 105%; in [17], 93.4%; in [18] it was 92.9%. Further, the growth is 104% in test [19] and 98.3% in test [20].

In the case of `O=C(Nc1ncc(Cc2ccc(Cl)c(C(F)(F)F)c2)s1)c1ccc2nnsc2c1`, the growth in [1] is 40.4%; in [2], 57.7%; in test [3], 90.8%; in [4], 46.2%; in test [5] it was 42.7%; in [6], 38.3%. In addition, the growth was 38.3% in test [7]; 6.95% (active) in test [8]; 29.3% in test [9]; 54.7% in [10]; 47.5% in [11]; 39.4% in test [12]. Besides, the growth in test [13] is 58.2%; in test [14], 40.9%; in test [15] it was 48.3%; in test [16], 43.7%; in test [17], 28.1%; in test [18] it was 82%. The growth in [19] is 45.5%; in [20] it was 30.9%.

With `CC(C)NC1CCC(Nc2ccnc3cc(Cl)ccc23)CC1` (stereo not given), the growth in [1] is 99.1%; in test [2] it was 77.5%; in test [3], 83.7%; in [4], 109%; in test [5], 87.7%; in test [6] it was 78.6%. For the same molecule, the growth in test [7] is 90.8%; in test [8], 97.3%; in test [9], 86.6%; in [10] it was 101%; in [11], 116%; in test [12] it was 97.1%. Moreover, the growth was 102% in [13]; 68.8% in test [14]; 86.8% in [15]; 96.8% in test [16]; 121% in [17]; 89.2% in test [18]. The growth in [19] was -32.1% (active); in test [20], 69.2%.

In the case of `O=C(O)c1ccc(-n2cc(/C=N/Nc3ccc(F)cc3)c(-c3cc4ccccc4oc3=O)n2)cc1`, the growth was 33.9% in [1]; 91% in test [2]; 85.6% in test [3]; 89.2% in test [4]; 104% in test [5]; 69.8% in [6]. Besides, the growth in test [7] was 93.6%; in test [8], 46.1%; in [9], 46.6%; in test [10], 92.3%; in test [11], 83.3%; in test [12], 52.9%. The growth in test [13] is 101%; in [14], 39.8%; in [15] it was 113%; in test [16], 41%; in test [17] it was 68.6%; in [18], 109%. For the same molecule, the growth in [19] is 40.2%; in test [20], 48.1%.

For the molecule `Cn1cc(-c2csc(-c3ccc(Cl)cc3)n2)c2cccnc21`, the growth is -31.9% [100 µM] (active) in [1]; -70.3% [100 µM] (active) in test [2]; -82.5% [100 µM] (active) in test [3]; -41.8% [100 µM] (active) in test [4]; 4.92% [100 µM] (active) in [5]; -16.7% [100 µM] (active) in test [6]. The growth in [7] is -86.9% [100 µM] (active); in test [8] it was -38.5% [100 µM] (active); in test [9], 1.66% [100 µM] (active); in [10], -63.9% [100 µM] (active); in [11] it was -22% [100 µM] (active); in test [12] it was -14.4% [100 µM] (active). For the same molecule, the growth was -42.7% [100 µM] (active) in test [13]; -37.5% [100 µM] (active) in test [14]; -26.1% [100 µM] (active) in test [15]; -50.9% [100 µM] (active) in test [16]; -29.3% [100 µM] (active) in [17]; -79.9% [100 µM] (active) in test [18]. For the same molecule, the growth was -18.8% [100 µM] (active) in [19] and 2.44% [100 µM] (active) in test [20].

With `Cn1cc(-c2nonc2-c2c[nH]c3ccc(Br)cc23)c2cc(Br)ccc21`, the growth is 28.2% in test [1]; 20.6% in [2]; -11.2% (active) in test [3]; 42.8% in test [4]; 42.9% in test [5]; 43.4% in [6]. Further, the growth in test [7] is 70.3%; in test [8], 53.9%; in test [9], 24.8%; in test [10], 59.4%; in test [11] it was 73.9%; in test [12], 33.5%. Moreover, the growth in test [13] is 66.9%; in test [14], 24.4%; in test [15], 39.6%; in test [16], 14.3%; in [17] it was 24%; in test [18], 28%. Moreover, the results for the growth in [19] and in [20] were 34.4% and 25.1%, respectively.

On to `O=C1c2cc(Cl)ccc2S(=O)(=O)c2c(NCCCNCCO)nc3ccccc3c21`, for which the growth was -65.4% (active) in test [1]; -78.8% (active) in test [2]; 32.6% in test [3]; 56.4% in test [4]; -15.8% (active) in test [5]; -14.2% (active) in test [6]. Moreover, the growth in test [7] was 11.3%; in test [8] it was 2.05% (active); in test [9] it was -76.8% (active); in test [10] it was 6.11% (active); in test [11], 23%; in test [12], 33.2%. In addition, the growth was -46% (active) in test [13]; -94.4% (active) in test [14]; -79.6% (active) in [15]; -99.9% (active) in [16]; 6.57% (active) in test [17]; 57.3% in test [18]. Also, the growth is -22.2% (active) in test [19] and -19% (active) in [20].
